Screens as filed in PubChem BioAssay.
ADAM17 inh = ADAM17 inhibition, QFRET primary screen; P78536; recombinant ADAM17, EDANS/DABCYL FRET peptide cleavage; inhibition, % at 6.95 µM; 370,000 compounds, 0.83% hits; AID 720648;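 active = inhibition above the mean of compounds lying between control limits plus 3 SD, set per campaign, cut at about 8.5% in these data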;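 also: 0% = DMSO-only wells as the low control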
FAS-TE inh = inhibitors of human fatty acid synthase thioesterase domain | 360,000 compounds, 0.67% hits | P49327 | AID 602261 | recombinant FAS-TE, OMFH fluorogenic substrate, fluorescence endpoint | inhibition, % at 15 µM;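 active = compounds whose normalised, plate-corrected inhibition of enzyme fluorescence in the single-dose primary screen is 50% or more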;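 also: 0% = DMSO with enzyme and 100% = substrate without enzyme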
aDG glyco up = increases alpha dystroglycan glycosylation. Pro5-aDG cells, alpha-DG glycosylation AlphaScreen (IIH6); 0% Pro5, 100% B10-LARGE cell signal. activation, % at 10 µM. 360,000 compounds, 0.22% hits. AID 624168;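 active = activation of at least 8% versus controls, or a plate z-score of at least 8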;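 also: Pro5 are CHO cells carrying HIG-tagged alpha-DG that lacks glycosylation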
NR3A LBD binder = modulators (binders) of human NR3A ligand-binding domain. NR3A LBD differential scanning fluorimetry, Tm shift; 0% = protein alone, 100% = glycine-bound protein. Tm shift relative to glycine control, % at 25 µM. 340,000 compounds, 2.5% hits. AID 1259313;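 active = melting temperature shift of at least 10% of the positive control shift, at one fixed dose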
ADAM10 inh = inhibitors of human ADAM10. recombinant ADAM10, EDANS/DABCYL FRET peptide cleavage, 3 h. inhibition, % at 7 µM. 370,000 compounds, 0.62% hits;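 active = inhibition above a per-campaign cutoff equal to the mean of compounds falling between control-based bounds plus 3 SD, cut at about 20% in these data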;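 also: 0% = DMSO wells while the 100% control is not disclosed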
Target sequence (O14672 214-748 limits assumed): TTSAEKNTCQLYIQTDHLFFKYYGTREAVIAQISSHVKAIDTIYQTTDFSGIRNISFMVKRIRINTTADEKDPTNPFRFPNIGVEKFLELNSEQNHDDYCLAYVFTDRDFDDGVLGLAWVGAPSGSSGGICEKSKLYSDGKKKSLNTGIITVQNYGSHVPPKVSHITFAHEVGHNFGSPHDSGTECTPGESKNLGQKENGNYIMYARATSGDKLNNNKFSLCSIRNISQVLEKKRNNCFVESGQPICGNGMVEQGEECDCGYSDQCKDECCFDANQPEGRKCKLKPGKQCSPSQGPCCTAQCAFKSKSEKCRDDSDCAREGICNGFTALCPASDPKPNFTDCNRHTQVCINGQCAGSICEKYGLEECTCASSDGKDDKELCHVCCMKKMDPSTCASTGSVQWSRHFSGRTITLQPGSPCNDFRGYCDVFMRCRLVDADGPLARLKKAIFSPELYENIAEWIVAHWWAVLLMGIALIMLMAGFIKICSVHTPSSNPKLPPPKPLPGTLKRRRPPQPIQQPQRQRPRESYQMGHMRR
ADAM10 confirm = confirmation of inhibitors of human ADAM10; shares compounds with ADAM10 inh; ADAM10 QFRET peptide cleavage, EDANS fluorescence; inhibition, % at 6.95 µM; 2,100 compounds, 1% hits; AID 743208;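 active = inhibition above about 20% chosen separately for each screening run, limit read from the data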;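 also: 0% = DMSO wells and 100% = marimastat wells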
ADAM17 counter = ADAM17 inhibition, counter-screen for ADAM10 exosite hits; 2,100 compounds, 0.5% hits; shares compounds with ADAM10 inh; inhibition, % at 6.95 µM; ADAM17 QFRET peptide cleavage, EDANS fluorescence;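 active = mean triplicate inhibition above the solvent-only control wells' mean plus 3 SD, cut at about 12% in these data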;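 also: 0% = DMSO wells and 100% = marimastat wells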
ADAM10 ctr = ADAM10 inhibition, counter-screen for ADAM17 exosite hits; recombinant ADAM10, EDANS/DABCYL FRET peptide cleavage, 3 h; 2,900 compounds, 47% hits; AID 743256; inhibition, % at 6.95 µM; shares compounds with ADAM17 inh;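 active = mean inhibition over the triplicate runs exceeds the activity threshold set in the earlier primary screen, cut at about 20% in these data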;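 also: 0% = DMSO wells and 100% = marimastat wells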
ADAM17 confirm = human ADAM17 inhibition, confirmation; shares compounds with ADAM17 inh; recombinant ADAM17, EDANS/DABCYL QFRET peptide cleavage; inhibition, % at 6.95 µM; 2,900 compounds, 65% hits; AID 743257;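 active = mean inhibition across replicates above the hit cutoff set in the primary screen, cut at about 8.5% in these data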;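 also: 0% = DMSO wells and 100% = marimastat wells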
An asterisk follows results filed as active. This is a sample that favours compounds with a hit; in the whole collection about 4% have one here.

Screening Cc1occc1C(=O)N1CCN(c2ccc(Cl)c(Cl)c2)CC1 returned ADAM17 inh -2, FAS-TE inh 6, aDG glyco up 2, NR3A LBD binder 1 and ADAM10 inh 0.
Screening CCc1nc2ccc(C(=O)Nc3ccc(OC)c(OC)c3)cn2c1N(CC)Cc1cccc(Br)c1 returned ADAM17 inh 12*, FAS-TE inh 14, aDG glyco up 0, ADAM10 inh 26*, ADAM10 confirm 11, ADAM17 counter 4, ADAM10 ctr 11 and ADAM17 confirm 9.8*.
`CC(NC(=O)COc1ccccc1)C(=O)NCc1ccc(S(N)(=O)=O)cc1` (stereo not given) gave ADAM17 inh -1, FAS-TE inh -7, aDG glyco up 0, NR3A LBD binder 1 and ADAM10 inh -9.
For Cc1ccccc1NC(=O)c1ccc(N/N=C/c2ccccc2O)c([N+](=O)[O-])c1 the results were ADAM17 inh -3, FAS-TE inh -11, aDG glyco up 0, NR3A LBD binder -2 and ADAM10 inh 6.
Cc1noc(NS(=O)(=O)c2ccc(NC(=O)/C=C/c3ccc(C(C)C)cc3)cc2)c1C was read as ADAM17 inh 4, FAS-TE inh 2, aDG glyco up 0, NR3A LBD binder 2 and ADAM10 inh 3.
Screening COc1ccc(C2(c3ccc(OC)cc3)NC(=O)N(CC(=O)Nc3ccc(C(=O)N(C)C)cc3)C2=O)cc1 returned ADAM17 inh -1, FAS-TE inh 1, aDG glyco up 0, NR3A LBD binder -1 and ADAM10 inh 2.
For O=C(NC(Cc1c[nH]c2ccccc12)C(=O)Nc1ccc(OC(F)(F)F)cc1)c1cccs1 (stereo not given) the results were ADAM17 inh 12*, FAS-TE inh 31, aDG glyco up 2, NR3A LBD binder 33*, ADAM10 inh 25*, ADAM10 confirm 12, ADAM17 counter 3, ADAM10 ctr 59* and ADAM17 confirm 30*.
`Cc1ccc(S(=O)(=O)N(C)c2ccc(C(=O)Nc3cccc(C)n3)cc2)cc1` gave ADAM17 inh 15*, FAS-TE inh 15, aDG glyco up 0, NR3A LBD binder 0, ADAM10 inh 20*, ADAM10 confirm 1, ADAM17 counter 0, ADAM10 ctr 10 and ADAM17 confirm 8.
Cc1ccc(C2=CC(=O)CC(C)(C)C2=O)cc1 was read as ADAM17 inh -2 and ADAM10 inh 3.
Screening CCC(=O)c1ccc(OCC(O)CN2CCc3ccccc3C2)cc1 (stereo not given) returned ADAM17 inh -1, FAS-TE inh 0, aDG glyco up 0, NR3A LBD binder 0 and ADAM10 inh -4.
For O=C(COc1ccc(-n2cnnn2)cc1)Nc1ccc(F)cc1 the results were ADAM17 inh 4, FAS-TE inh -7, aDG glyco up 0, NR3A LBD binder -2 and ADAM10 inh 0.
Screening Cc1ccc([C@H]2N[C@]3(CCCN(Cc4ccc(C(F)(F)F)cc4)C3=O)[C@H]3C(=O)N(Cc4ccccc4)C(=O)[C@@H]23)cc1 returned ADAM17 inh 12*, FAS-TE inh 36, aDG glyco up 0, ADAM10 inh 28*, ADAM10 confirm 4, ADAM17 counter 1, ADAM10 ctr 34* and ADAM17 confirm 20*.
`OC(c1cccc(Cl)c1)c1ncc(-c2ccc(Oc3ccccc3)cc2)[nH]1` (stereo not given) gave ADAM17 inh 11*, FAS-TE inh 16, aDG glyco up 0, ADAM10 inh 25*, ADAM10 confirm 9, ADAM17 counter 4, ADAM10 ctr 42* and ADAM17 confirm 21*.
`O=C(Nc1ccc(Cl)c(Cl)c1)OCCNC(=O)c1cccc(Cl)c1` gave ADAM17 inh 9.0*, FAS-TE inh 27, aDG glyco up 2, NR3A LBD binder 13*, ADAM10 inh 28*, ADAM10 confirm 5, ADAM17 counter 1, ADAM10 ctr 28* and ADAM17 confirm 16*.
`O=C(C1CCC(Cn2c(=S)[nH]c3ccccc3c2=O)CC1)N1CCN(c2ccccc2)CC1` (stereo not given) gave ADAM17 inh 9.1*, FAS-TE inh 26, aDG glyco up 3, NR3A LBD binder -3, ADAM10 inh 25*, ADAM10 confirm 11, ADAM17 counter 3, ADAM10 ctr 17 and ADAM17 confirm 7.
For CCCN(CC1CC1)C(=S)NC(=O)C1CC1 the results were ADAM17 inh -2, FAS-TE inh 0, aDG glyco up 0, NR3A LBD binder 1 and ADAM10 inh 1.
COCCNC(=O)CSc1ccc(-c2nc3ccccc3[nH]2)cn1 was read as ADAM17 inh -67, FAS-TE inh -4, aDG glyco up 0, NR3A LBD binder -1 and ADAM10 inh -165.
COC(=O)[C@]12C[C@H](CC(=O)NCc3ccc(C)o3)C(=O)N(Cc3cccc4ccccc34)C1=C[C@H](C(C)C)O[C@@H]2C1CC1 was read as ADAM17 inh 11*, ADAM10 inh 19, ADAM10 ctr 9 and ADAM17 confirm 8.9*.
CN(CC(=O)Nc1ccc(F)cc1)C(=O)c1cccc(S(=O)(=O)N2CCN(c3ccc(F)cc3)CC2)c1 was read as ADAM17 inh 4, FAS-TE inh 16, aDG glyco up 2, NR3A LBD binder 4 and ADAM10 inh 16.
Screening C[C@@H]1CN([C@@H](C)CO)S(=O)(=O)c2ccc(Br)cc2O[C@H]1CN(C)C(=O)c1ccncc1 returned ADAM17 inh 0, FAS-TE inh -5, aDG glyco up 0 and ADAM10 inh -1.
For Cc1ccc(N(CC(O)CON=C2c3ccccc3-c3ccccc32)S(C)(=O)=O)cc1 (stereo not given) the results were ADAM17 inh 12*, FAS-TE inh 31, aDG glyco up 0, NR3A LBD binder -4, ADAM10 inh 22*, ADAM10 confirm 7, ADAM17 counter 2, ADAM10 ctr 22* and ADAM17 confirm 14*.
